Compound activity as filed in PubChem.
Most compounds without a hit are left out; they make up all but 7.1% or so of the library.
SW480 rereplic – induces DNA re-replication in SW480 colon adenocarcinoma cells. SW480 DNA re-replication, Hoechst DNA content imaging, 48 h. Potency, µM (top dose mostly 46.1 µM), inactives show at the highest dose re-replication activation, actives largely listed as activators. 340,000 tested, 1.8% active. AID 624297; also: % of control where 0% means no effect; nearly all actives have a fitted effect of over 55% in size
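Readout is total intensity of Hoechst-stained nuclei, excited at 405 nm and collected at 500-530 nm. Compound treatment lasted 48 hr at 37 C in 5% CO2 before staining.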
MCF10A rereplic – DNA re-replication induction in MCF 10a cells; 350,000 tested, 2.9% active; MCF 10A DNA re-replication, Hoechst nuclear intensity, 48 h; Potency, µM (titrated, usually from 46.1 µM), for the others: at the highest dose activity, positive = re-replication, most hits filed as activators; also: % of control where 0% means no effect; nearly all actives have a fitted effect of over 50% in size
AT treatment – potential ataxia-telangiectasia treatments restoring KAP-1 phosphorylation | F2112 A-T fibroblasts, KAP-1 phosphorylation AlphaLISA; neocarzinostatin DNA damage 30 min before lysis | Potency, µM (highest dose often 57.5 µM), inactives show at the top dose activation, actives largely listed as activators | 320,000 tested, 0.19% active; also: % of control where 0% means no effect; nearly all actives have a fitted effect of over 45% in size
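hTERT-immortalized A-T patient fibroblasts (F2112), 500 cells/well in OPTI-MEM, 1% FBS, got compounds for 60 min, then NCS for 30 min at 37C. Lysates were then assayed for phospho-KAP-1 by AlphaLISA (anti-pKAP1 donor, anti-KAP1 acceptor beads), 6 hr at 25C.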
ELG1 genotox – induces genotoxicity in HEK293T cells with luciferase-tagged ELG1. HEK293T ELG1-luciferase reporter, luminescence, 16 h. Potency, µM (highest dose often 46 µM), for inactives: top-dose activity change, positive = activation, actives largely listed as activators. 330,000 tested, 1.3% active. AID 504466; also: % of control where 0% means no effect; nearly all actives have a fitted effect of over 60% in size
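HEK293T cells expressing luciferase-tagged ELG1 were treated with compound or DMSO for 16 hr at 37°C. Luciferase activity was then read after 30 min with ONE-Glo at room temperature; rising signal flags genetic stress.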
ELG1 DNA repair – inhibitors of ELG1-dependent DNA repair in HEK293T cells; 330,000 tested, 2.3% active; Potency, µM (series often up to 46.1 µM), for the others: at the highest dose activity change, negative = inhibition, actives largely listed as inhibitors; HEK293T ELG1-luciferase reporter, luminescence, 16 h; DNA damage induced by 5-fluorouridine; also: % is scaled to controls: 0 for no effect and ±100 for the full control effect; nearly all actives have a fitted effect of over 55% in size
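Reporter activity after DNA damage by 5-fluorouridine is monitored. Compound-treated cells incubate 16 hr at 37 °C, then ONE-Glo is added for 30 min before luminescence reading.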
p53 reactivator – mutant p53 re-activation in reporter cells. H1299 p53-A138V BP100-luciferase reporter, luminescence, 24 h. Potency, µM (highest dose often 92.2 µM), for the others: at the top dose activity change, positive = activation, actives largely listed as activators. 320,000 tested, 0.063% active. AID 504706; also: % of control where 0% means no effect; nearly all actives have a fitted effect of over 45% in size
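p53-null H1299 cells stably carrying temperature-sensitive p53-A138V and a BP100-luciferase reporter were pinned with compounds (4-point, 1:5 series) and held 24 hrs at 37 deg C. Luminescence was read 10 min after detection reagent.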
* marks the source's active call; other numbers are inactive results; ? = inconclusive; . = not tested or not shown; [ ] = dose if it differs, or a comment. Calls follow the shape of the dose curve; as a rule, active = well fitted curve in the direction sought with a large enough effect; inconclusive = small, poorly fitted or top-dose-only effect, or another doubt; inactive = no such curve, though single readings can be large; an effect the other way counts as inactive or inconclusive. Potency is read from the fitted curve at half-maximal effect.

SMILES	SW480 rereplic	MCF10A rereplic	AT treatment	ELG1 genotox	ELG1 DNA repair	p53 reactivator
CCOc1ccccc1NC(=O)CSc1cn[nH]n1	-59%	16µM*	2%	-2%	2%	7%
O=C(Nc1cccc(Br)c1)c1ccc2c(c1)SC1=NS(=O)(=O)CCN12	-5%	2%	13%	-1%	?	-8%
Cc1ccc(S(=O)(=O)N[C@H](C(=O)OCn2nnc3ccccc3c2=O)C(C)C)cc1	-4%	1%	1%	-8%	21µM*	2%
Cc1ccc2c(c1)COc1c3ccc(C(=O)NCCO)cc3nn1-2	-43%[9.22 µM]	-32%	3%	15µM*	?	7%
Cc1ccccc1N=Nc1ccc(O)c2ncccc12	?	?	-9%	12µM*	?	?
Cc1sc2nc(CN3CCN(c4ccc(O)cc4)CC3)[nH]c(=O)c2c1C	-10%	-2%	-4%	-7%	21µM*	-5%
C[C@H](NC(=O)c1ccc2ccccc2c1)C(=O)N1CCC2(CC1)NCCc1[nH]cnc12	1%	6%	1%	1%	0%	1%
O=C(Nc1ccc(Cl)c(Cl)c1)C1=Cc2ccccc2OC1	3%	21µM*	.	?	?	?
O=C(NCCC1=CCCCC1)c1ccc(Br)o1	-9%	0%	5%	16µM*	?	?
O=S(=O)(c1ccc(NCCOc2ccccc2)nc1)N1CCCC1	-6%	-6%	0%	0%	3%	-5%
COc1cccc(/C=N/NC(N)=S)c1OCc1ccccc1Cl	7%	?	4%	-4%	-21%	-8%
Cc1ccc(C(=O)N2CCN(C)CC2)cc1S(=O)(=O)N1CCCCCC1	-11%	-1%	-18%	9%	4%	12%
CCOc1ccc(CN2CCN(C(=O)c3ccccc3)CC2)cc1	0%[9.22 µM]	?	11%	4%	9.2µM*	1%
COc1ccc([C@H]2CC(=O)C=C(c3cccc(OC)c3OC)C2)cc1OC	4%	-9%	3%	-7%	9.2µM*	-10%
Cc1ccc(S(=O)(=O)Nc2ccccc2-c2ccccc2)cc1	0.82µM*	1.3µM*	-3%	-2%	?	2%
COc1ccc(OCC(=O)NNC(=O)Cn2c(=O)cnc3ccccc32)cc1	-11%	3%	-4%	6%	25%	-9%
COc1ccccc1OCC(=O)NC1CCSc2ccccc21 (stereo unspecified)	-35%	14%	-1%	-2%	17%	6%
CSc1ccc(/C=C/C(=O)N2CCN(c3ccccn3)CC2)cc1	-2%	-7%	5%	3%	1%	3%
CC(CCc1ccco1)NC(=O)c1cc2c(-c3ccccc3F)nn(C)c2s1 (stereo unspecified)	-1%	12%	2%	-9%	16µM*	-1%
COc1ccc(S(=O)(=O)NNC(=O)c2ccc(-n3c(C)ccc3C)cc2)cc1	2%	1%	2%	9%	29%	10%
C=CCN1C(=O)/C(=C/c2ccc(O)c(OC)c2)S/C1=N/c1nccs1	?	18µM*	-7%	4%	23µM*	-10%
CC(=O)c1cccc(NC(=O)c2cc3ccccn3n2)c1	-1%	-9%	1%	18µM*	?	?
COc1ccc(C(=O)/C=C/N(C)C)cc1OC	-8%	?	1%	2%	0%	-6%
CCOc1ccc(NS(=O)(=O)c2ccc(C(=O)N(C)Cc3cccc(OC)c3OC)cc2)cc1	-4%	?	1%	-12%	16µM*	-1%
O=C(NC12CC3CC(CC(C3)C1)C2)c1ccc(-c2ccc(Cl)cc2)o1	?	12%	-7%	?	?	?
Cc1cc(C)c2nc(NNC(=O)c3ccc(S(=O)(=O)N4CC(C)CC(C)C4)cc3)sc2c1 (stereo unspecified)	?	?	-12%	8%	0%	?
